Screening results: PubChem BioAssay, National Center for Advancing Translational Sciences (NCATS)
Only some compounds are listed: those with a hit (about 4.7% of all), similar ones and a draw of the others.
D1 potentiator = potentiators of human D1 dopamine receptor; P21728; HEK293 TREx D1 cells, calcium flux, dopamine EC20 potentiation; potentiation, % at 10 µM; 0.036% of 360,000 active; AID 504651; in the data active = potentiation above about 30%
TRHR enhancer-1 = TRH receptor (human) allosteric enhancement; TRHR cells, fluo-8 calcium fluorescence, EC20 TRH enhancement; 0.66% of 360,000 active; enhancement, % at 2 µM; in the data active = enhancement above about 30%
Target sequence (P34981 whole entry, looked up): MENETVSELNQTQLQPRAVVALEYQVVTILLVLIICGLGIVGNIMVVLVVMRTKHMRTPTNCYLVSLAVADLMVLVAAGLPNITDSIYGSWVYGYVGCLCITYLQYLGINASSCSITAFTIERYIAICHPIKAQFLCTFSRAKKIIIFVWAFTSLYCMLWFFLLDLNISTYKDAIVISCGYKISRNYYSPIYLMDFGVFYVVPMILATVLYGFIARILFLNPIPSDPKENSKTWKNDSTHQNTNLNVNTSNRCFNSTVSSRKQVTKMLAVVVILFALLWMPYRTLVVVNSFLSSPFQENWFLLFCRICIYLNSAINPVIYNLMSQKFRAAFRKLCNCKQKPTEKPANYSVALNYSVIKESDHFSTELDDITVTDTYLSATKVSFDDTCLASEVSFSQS
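Enhancer read-out: after compound pinning and an initial kinetic agonist-mode read, an EC20 of TRH (10 nM final) was injected and fluo-8 calcium signal (Ex 480/Em 530) followed at 1 s/cycle for 100 cycles in TRHR-expressing cells.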
D1 antagonist = antagonists of human D1 dopamine receptor; P21728; HEK293 TREx D1 cells, calcium flux, dopamine EC80; stronger effect = lower value; activity change, negative = inhibition, % at 10 µM; 3.2% of 360,000 active; in the data active = activity change below about -30%
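Using tetracycline-induced force-coupled D1 Hek293 cells and a calcium dye, signals were followed for 180 s after compound, then for 180 s after EC80 dopamine, to detect inhibitors.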
D1 ag = agonists of human D1 dopamine receptor; P21728; HEK293 T-REx D1 cells, calcium flux, agonist mode; AID 504660; 1% of 360,000 active; activation, % at 2 µM
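Tetracycline-induced HEK293 TREx D1 cells, force-coupled to calcium signalling, were dye-loaded with a no-wash calcium kit. Compound was pin-added after a 10 s baseline. Fluorescence was read kinetically at 1 cycle/s for 180 s, with calcium rises flagged as agonism.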
TRHR agonist-1 = activates the human TRH receptor; P34981; TRHR cells, calcium flux fluo-8, FDSS agonist mode; activation, % at 2 µM; 0.18% of 360,000 active
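Read-out: compound-evoked intracellular calcium rise in TRHR cells, fluo-8 dye, kinetic FDSS fluorescence at 1 s/cycle following a 10-cycle baseline. Cells cultured overnight before dye loading (30 min–1.5 h, RT).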
TRHR enhancer-2 = confirmation of human TRH receptor allosteric enhancers; 970 tested, under 10 active; shares compounds with TRHR enhancer-1; activity change, negative = inhibition, % at 46.1 µM; TRH receptor cell assay, enhancer confirmation qHTS; active = well fitted curve in the direction sought with a large enough effect; inconclusive = small, poorly fitted or top-dose-only effect, or another doubt; inactive = no such curve, though single readings can be large; an effect the other way counts as inactive or inconclusive;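 also: compound effect scored on response to added TRH at EC20 of 10 nM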
TRHR agonist-2 = confirmation of human TRH receptor agonists | 8% of 970 active | Potency, µM (highest dose often 46.1 µM), actives largely listed as activators | shares compounds with TRHR enhancer-1 | AID 493078 | TRHR-expressing cells, agonist activation read-out; active = well fitted curve in the direction sought with a large enough effect; inconclusive = small, poorly fitted or top-dose-only effect, or another doubt; inactive = no such curve, though single readings can be large; an effect the other way counts as inactive or inconclusive; also: nearly all actives have a fitted effect of over 75% in size
Numbers stand for hits; i = inactive; ? = inconclusive; nt = no result shown. Rule as the data show it, unless noted: active = activation above about 30%; inactive = the rest.

SMILES | D1 potentiator | TRHR enhancer-1 | D1 antagonist | D1 ag | TRHR agonist-1 | TRHR enhancer-2 | TRHR agonist-2
COc1cc(C(=O)NC2CCCC2)c(Br)c(OC)c1OC | i | 49 | i | i | i | i | i
CC(=O)N1c2ccc(S(=O)(=O)NCCC(=O)NC3CCCCCC3)cc2CC1C (stereo not drawn) | i | i | i | i | i | nt | nt
COc1ccc(-c2noc(N3CCC(C(=O)Nc4ccc(F)cc4F)CC3)n2)cc1 | i | i | i | i | i | nt | nt
CCOc1ccc(C(=O)Nc2ccc(N3CCN(C)CC3)cc2)cc1[N+](=O)[O-] | i | 63 | i | i | i | i | i
O=C(NCCCN1CCCCC1)C1CCC(CNS(=O)(=O)c2cccc3nsnc23)CC1 (stereo not drawn) | i | 48 | i | i | i | i | i
Cc1nnc(SCc2cc(=O)[nH]c(=S)[nH]2)s1 | i | i | i | i | i | nt | nt
COc1cc(-c2noc(CN3CCN(c4ccccc4)CC3)n2)cc(OC)c1OC | i | i | i | i | i | nt | nt
CCOCCCNCc1ccc(OC)cc1 | i | i | i | i | i | nt | nt
Cc1ccc(NC(=O)CN2CCc3ccccc3C2)cc1S(=O)(=O)N(C)C | i | 58.1 | i | i | i | i | i
Cc1cn2c(N)c(C=C3C=C(Cl)C(=O)C(Cl)=C3)c(=O)nc2s1 | i | i | i | 50.9 | i | i | 9.2µM
CCOC(=O)c1ccc(NC(=O)c2cc(=O)c3ccc(C)c(C)c3o2)cc1 | i | i | i | i | i | nt | nt
O=C(NCCC1=CCCCC1)c1ccc2c(c1)N(Cc1ccc(Cl)cc1)C(=O)c1ccccc1S2(=O)=O | i | i | i | i | i | nt | nt
O=C(NNC(=O)c1n[nH]c2ccccc12)c1ccccc1 | i | 49 | i | i | i | ? | i
CCn1ccnc1[C@@H]1C[C@H]2CN(Cc3ccccc3OC)C(=O)[C@]23CCCN13 | i | 46 | i | i | i | i | i
CCOC(=O)c1nnn(-c2nonc2N)c1CSc1nnc(N)s1 | i | 52.1 | i | i | i | i | i
CCCCOc1ccc(CNC(=O)NS(=O)(=O)c2ccc(OCC)cc2)cc1 | i | i | i | i | i | nt | nt
Cc1ccc2[nH]c3c(c2c1)CN(C(=O)CN1CCSCC1)CC3 | i | i | i | i | i | nt | nt
CN1CCN(C(=O)CSc2ccc(Cl)cc2)CC1 | i | 43 | i | i | i | i | i
COc1cc(/C=C2\SC(=N)N(c3ccc4c(c3)OCO4)C2=O)cc(OC)c1O | i | i | i | i | 44.6 | i | ?
CC(C)Nc1ncnc2c1cnn2-c1ccc(Cl)cc1 | i | 55 | i | i | i | i | i
CCOC(=O)c1cc(-c2ccccc2)n(CC(=O)NC(C)(C)C)c1C | i | 57 | i | i | i | i | i
COc1ccc(C)cc1NC(=O)NCCC1=CCCCC1 | i | 43 | i | i | i | i | i
O=C(C1=NN(c2ccccc2)C2C(=O)N(c3ccccc3)C(=O)C12)c1ccccc1 (stereo not drawn) | i | i | -32 | 324 | 33 | ? | 18µM
CCc1ccc(N2C(=O)N(CC(=O)C(C)(C)C)c3ccccc3S2(=O)=O)cc1 | i | i | i | i | i | nt | nt
CCCCNS(=O)(=O)c1ccc(NC(=O)C(Sc2ccccc2)c2ccccc2)cc1 (stereo not drawn) | i | i | i | i | i | i | ?
SMILES | D1 potentiator | TRHR enhancer-1 | D1 antagonist | D1 ag | TRHR agonist-1 | TRHR enhancer-2 | TRHR agonist-2
CC(=O)Nc1c(C)nn(-c2ccccc2)c1N1CCC(C(=O)NCc2cccc(Cl)c2)CC1 | i | i | i | i | i | nt | nt
COc1ccc(CCNc2oc(-c3ccccc3OC)nc2C#N)cc1OC | i | 43 | i | i | i | ? | i
CC(=O)Nc1nc2n(n1)C(c1ccccc1)C=C(c1ccccc1)N2 (stereo not drawn) | i | i | i | i | 39 | i | ?
O=c1c2ccccc2c(-c2ccccc2)nn1-c1cc(Cl)ccc1[N+](=O)[O-] | i | i | i | i | i | nt | nt
Cc1ccc(-n2c(Cc3cccn3C)nnc2SCC(=O)Nc2nnc(C)s2)cc1 | i | i | i | i | i | nt | nt
Cc1nc(C)n(CC(O)COc2ccc3cc(Br)ccc3c2)n1 (stereo not drawn) | i | 44 | -32 | 47 | i | ? | i
CN(Cc1cnn(C)c1)Cc1nc(COc2ccccc2)no1 | i | 46 | i | i | i | i | i
COc1ccc(NC(=O)c2ccc3nc(C)sc3c2)cc1 | i | 57 | i | i | i | i | i
COc1ccc(N2C(=O)CS(=O)(=O)C23C(=O)N(Cc2ccc(F)cc2)c2ccc(C)cc23)cc1 (stereo not drawn) | i | i | i | i | i | nt | nt
CC1CCN(c2nc3c(S(=O)(=O)c4ccccc4)nnn3c3ccsc23)CC1 | i | i | i | i | i | nt | nt
CC(=O)c1cc(NC(=O)c2ccc(C)cc2)c(=O)oc1/C=C/N(C)C | i | i | i | 34 | i | i | 21µM
COc1cccc(NC(=O)Cn2c(=O)c3cccn3c3ccc(F)cc32)c1 | i | i | i | i | i | nt | nt
O=C(CN1CCCC1)N1c2ccccc2Sc2ccc(Cl)cc21 | i | 47.3 | i | i | i | i | i
Cc1csc(NC(=O)c2cc3c(s2)-c2ccccc2OC3)n1 | i | i | i | i | i | nt | nt
Cc1noc(C)c1CSc1nnc2sc3ccccc3n12 | i | 43 | i | i | i | i | i
COCCCNC(=O)N1CCN(c2nnc(C)c3c(C)n(-c4ccc(Cl)cc4)nc23)CC1 | i | i | i | i | i | nt | nt
CC(C)CC(=O)c1c[nH]c(C(=O)NCc2cccs2)c1 | i | 44 | nt | i | i | i | i
S=c1nc(-c2sccc2OCc2ccc(Cl)cc2Cl)[nH][nH]1 | i | 51 | i | i | i | ? | i
CCOC(=O)CSC1=N/C(=C\c2cccnc2)C(=O)N1c1ccc(OC)cc1 | i | i | i | i | i | nt | nt
COc1cc2ccccc2cc1C(=O)N1CCN(c2nc3c(F)cccc3s2)CC1 | i | i | nt | i | i | nt | nt
COc1ccc(-c2cc(C(F)(F)F)nc(SCC(=O)NCc3ccc(Cl)cc3)n2)cc1 | i | 60 | i | i | i | i | i
CCOc1ccccc1/C=C/c1onc(C)c1S(=O)(=O)N1CCC(C(=O)N(CC)CC)CC1 | i | i | i | i | i | nt | nt
CCOC(=O)c1sc(Nc2nc3c(F)cccc3s2)cc1C | i | i | i | i | i | nt | nt
CCO[C@H]1OC(C(=O)NC2CC2)=C[C@@H](C)[C@@H]1CCCO | i | 44 | i | i | i | i | i
